# A number with no mark means an inactive call. Records with an inconclusive call do not appear. The source made the active and inactive calls. Unless noted, calls come from the whole dose curve; as a rule, active = well fitted curve in the direction sought with a large enough effect; inconclusive = small, poorly fitted or top-dose-only effect, or another doubt; inactive = no such curve, though single readings can be large; an effect the other way counts as inactive or inconclusive.
# What was measured:
# [1] = molecular target: Ubiquitin carboxyl-terminal hydrolase 1 (Homo sapiens) (UniProt O94782); experiment: Inhibitors of USP1/UAF1: Pilot qHTS (AID 504865); settings: purified USP1/UAF1, Ub-rhodamine cleavage fluorescence; series mostly up to 114 µM;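 note: rhodamine fluorescence freed from ubiquitin-rhodamine substrate followed over time; top concentration of the series differs between compounds; % is set by controls: 0 for no effect and ±100 for the full control effect; nearly all actives have a fitted effect of over 35% in size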
# Sequence of Ubiquitin carboxyl-terminal hydrolase 1 (Homo sapiens) (O94782 whole entry, looked up): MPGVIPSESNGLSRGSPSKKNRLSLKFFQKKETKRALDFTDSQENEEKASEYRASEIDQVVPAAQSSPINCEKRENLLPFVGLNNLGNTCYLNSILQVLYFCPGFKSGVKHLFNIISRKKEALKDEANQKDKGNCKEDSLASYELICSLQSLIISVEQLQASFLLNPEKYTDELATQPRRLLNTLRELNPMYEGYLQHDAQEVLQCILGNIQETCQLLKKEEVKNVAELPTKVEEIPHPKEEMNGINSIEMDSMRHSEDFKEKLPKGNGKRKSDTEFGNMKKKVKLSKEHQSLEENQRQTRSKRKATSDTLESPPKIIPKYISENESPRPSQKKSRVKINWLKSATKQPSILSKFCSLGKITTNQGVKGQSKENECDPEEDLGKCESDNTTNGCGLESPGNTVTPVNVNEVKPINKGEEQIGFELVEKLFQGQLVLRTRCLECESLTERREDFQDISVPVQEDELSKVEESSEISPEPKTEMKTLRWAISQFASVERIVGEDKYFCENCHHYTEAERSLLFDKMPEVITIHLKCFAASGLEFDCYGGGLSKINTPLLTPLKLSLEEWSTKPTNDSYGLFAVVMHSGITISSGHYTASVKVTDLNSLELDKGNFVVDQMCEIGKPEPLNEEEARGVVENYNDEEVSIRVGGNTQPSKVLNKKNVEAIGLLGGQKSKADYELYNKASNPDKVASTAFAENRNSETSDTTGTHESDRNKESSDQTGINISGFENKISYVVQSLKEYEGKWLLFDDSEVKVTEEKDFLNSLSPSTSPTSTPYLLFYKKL
# In short: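 USP1/UAF1 complex (1nM) preincubated with compound 15 min at room temperature, then Ub-Rho substrate (150nM final) added. Fluorescence read kinetically at 480/540 nm, 6 reads every 60 seconds. Buffer: 50mM HEPES pH 7.8, 0.5mM EDTA, 0.1 mg/ml BSA, 1mM TCEP, 0.01% Tween-20.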
# [2] = S16 Schwann cell PMP22 intronic element beta-lactamase assay (AID 624044; calls by dose curve;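 note: 0% = DMSO and -100% = potassium clavulanate positive control; nearly all actives have a fitted effect of over 15% in size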); settings: S16 rat Schwann cells, PMP22 element beta-lactamase FRET, 24 h; ratio activity, negative = inhibition: at 38.3 µM (top of the series) unless noted
# In short: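 Rat S16 Schwann cells with beta-Lac driven by a PMP22 intronic element, compound-treated 24 h at 37 °C. LiveBLAzer FRET B/G read: 460 nm normalized to potassium clavulanate vs DMSO; 535 nm FRET as viability; concentration-effect curves classified.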
# CP291 = experiment: qHTS profiling for inhibitors of Plasmodium falciparum proliferation (AID 504749);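 note: 0% = DMSO vehicle and full inhibition = artemisinin control; nearly all actives have a fitted effect of over 60% in size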; settings: P. falciparum in erythrocytes, SYBR Green DNA, 72 h; series mostly up to 28.7 µM
# In short: (§1)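 P. falciparum-infected erythrocytes (0.3% parasitemia, 2.5% hematocrit) incubated with compound 72 h at 37 C, 5% CO2. Parasite DNA detected by SYBR Green after lysis, overnight at room temperature; normalised to 0.29 uM artemisinin and DMSO.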
# CP297 = experiment: as above; settings: P. falciparum in erythrocytes, SYBR Green DNA, 72 h; series mostly up to 28.7 µM
# In short: as §1
# CP315 = experiment: as above; settings: P. falciparum in erythrocytes, SYBR Green DNA, 72 h; series mostly up to 28.7 µM
# In short: as §1
# ICS = experiment: as above; settings: P. falciparum in erythrocytes, SYBR Green DNA, 72 h; series mostly up to 28.7 µM
# In short: as §1
# [3] = qHTS Assay for Modulators of Human Peripheral Myelin Protein 22 (PMP22) Expression/Activity (AID 1967; active = well fitted curve in the direction sought with a large enough effect in the signal ratio; the % refers to the signal ratio;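 note: 0% = untreated cells and 100% end not stated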); settings: Cell-based PMP22 reporter, dual-color luciferase ratio, mouse Pmp22 promoter in mouse Schwann cells; series mostly up to 115 µM
# In short: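 MSC80 mouse Schwann cells stably carrying Pmp22 promoter–green click beetle luciferase plus EF-alpha–red luciferase control were dosed for 24h at 37 °C. Dual-colour luminescence was filter-overlap corrected; %Activity came from green/red ratio versus untreated cells.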
# [4] = molecular target: Androgen receptor (Homo sapiens) (UniProt P10275); experiment: qHTS assay for small molecule agonists of androgen receptor signaling (AID 588515; active = well fitted curve in the direction sought with a large enough effect in the signal ratio, with a control signal flat; the % refers to the signal ratio; note: % is set by controls: 0 for no effect and ±100 for the full control effect); settings: AR-UAS-bla HEK293, beta-lactamase ratio, agonist 16 h; active compounds read high
# Sequence of Androgen receptor (Homo sapiens) (P10275 whole entry, looked up): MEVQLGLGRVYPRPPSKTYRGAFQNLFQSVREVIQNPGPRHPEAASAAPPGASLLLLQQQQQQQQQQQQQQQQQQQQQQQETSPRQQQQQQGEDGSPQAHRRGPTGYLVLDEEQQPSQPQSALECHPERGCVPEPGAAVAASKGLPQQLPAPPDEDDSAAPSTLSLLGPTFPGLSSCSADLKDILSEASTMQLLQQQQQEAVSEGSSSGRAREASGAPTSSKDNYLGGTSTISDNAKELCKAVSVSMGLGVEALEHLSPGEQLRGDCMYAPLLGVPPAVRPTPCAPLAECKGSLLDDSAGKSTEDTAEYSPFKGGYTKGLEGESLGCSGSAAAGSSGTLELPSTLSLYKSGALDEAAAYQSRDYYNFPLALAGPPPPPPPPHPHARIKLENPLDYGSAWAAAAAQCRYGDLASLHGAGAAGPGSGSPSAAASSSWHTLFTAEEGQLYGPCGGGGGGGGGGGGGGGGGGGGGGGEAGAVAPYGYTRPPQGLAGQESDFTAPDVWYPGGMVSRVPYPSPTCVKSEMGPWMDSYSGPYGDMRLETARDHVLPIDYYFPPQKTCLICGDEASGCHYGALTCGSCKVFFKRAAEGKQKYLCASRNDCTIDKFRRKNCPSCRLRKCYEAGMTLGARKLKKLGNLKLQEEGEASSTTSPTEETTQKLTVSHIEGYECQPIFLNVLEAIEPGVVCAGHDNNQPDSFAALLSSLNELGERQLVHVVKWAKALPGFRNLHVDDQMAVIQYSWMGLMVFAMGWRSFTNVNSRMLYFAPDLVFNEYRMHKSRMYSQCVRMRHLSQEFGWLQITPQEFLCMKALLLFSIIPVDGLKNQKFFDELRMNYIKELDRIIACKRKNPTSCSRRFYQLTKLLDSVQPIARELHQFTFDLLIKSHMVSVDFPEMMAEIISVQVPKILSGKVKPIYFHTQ
# In short: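 EC50 and efficacy came from Hill fits of titrations (up to 92 uM) normalized to 30 nM R1881 as 100% and DMSO as 0%. Compound exposure was 16 h at 37 C on AR-UAS-bla HEK293 cells, with a 405/460/530 nm CCF4 fluorescence read.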
# [5] = molecular target: Cytochrome P450 1A2 (Homo sapiens) (UniProt P05177); experiment: p450-cyp1a2 (AID 410; calls by dose curve; note: potency is the fitted concentration of half-maximal effect); settings: recombinant CYP1A2, luciferin-ME demethylation, luminescence; series mostly up to 25.6 µM
# Sequence of Cytochrome P450 1A2 (Homo sapiens) (P05177 whole entry, looked up): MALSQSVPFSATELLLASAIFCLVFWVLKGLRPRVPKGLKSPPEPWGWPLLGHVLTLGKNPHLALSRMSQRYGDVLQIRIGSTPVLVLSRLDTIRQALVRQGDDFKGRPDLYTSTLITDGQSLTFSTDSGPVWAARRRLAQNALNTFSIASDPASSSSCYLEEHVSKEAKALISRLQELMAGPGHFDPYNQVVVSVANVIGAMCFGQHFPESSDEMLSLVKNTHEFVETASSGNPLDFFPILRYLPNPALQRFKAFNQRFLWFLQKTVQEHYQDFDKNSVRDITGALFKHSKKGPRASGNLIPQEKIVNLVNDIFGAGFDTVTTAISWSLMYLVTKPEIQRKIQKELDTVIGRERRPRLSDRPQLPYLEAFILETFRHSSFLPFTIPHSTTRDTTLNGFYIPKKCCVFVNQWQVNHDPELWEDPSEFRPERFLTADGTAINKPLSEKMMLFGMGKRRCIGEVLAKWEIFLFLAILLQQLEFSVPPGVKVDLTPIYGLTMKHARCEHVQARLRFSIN
# In short: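 Luminescent readout of luciferin formed from Luciferin-ME by human CYP1A2; data normalized against complete inhibition by 57 uM furafylline. Enzyme 20nM, substrate 100uM at Km, 100mM KPO4 buffer, 60 min reaction at room temperature.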
# [6] = molecular target: Glucocorticoid receptor (Homo sapiens) (UniProt P04150); experiment: GR-GFP Redistribution (AID 450;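 active = compounds whose dose series gives a full or clear partial fitted curve of increased nuclear translocation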; note: potency is the fitted concentration of half-maximal effect); settings: U2OS GR-GFP nuclear translocation, laser cytometry, 2 h
# Sequence of Glucocorticoid receptor (Homo sapiens) (P04150 whole entry, looked up, the tested form may be a part): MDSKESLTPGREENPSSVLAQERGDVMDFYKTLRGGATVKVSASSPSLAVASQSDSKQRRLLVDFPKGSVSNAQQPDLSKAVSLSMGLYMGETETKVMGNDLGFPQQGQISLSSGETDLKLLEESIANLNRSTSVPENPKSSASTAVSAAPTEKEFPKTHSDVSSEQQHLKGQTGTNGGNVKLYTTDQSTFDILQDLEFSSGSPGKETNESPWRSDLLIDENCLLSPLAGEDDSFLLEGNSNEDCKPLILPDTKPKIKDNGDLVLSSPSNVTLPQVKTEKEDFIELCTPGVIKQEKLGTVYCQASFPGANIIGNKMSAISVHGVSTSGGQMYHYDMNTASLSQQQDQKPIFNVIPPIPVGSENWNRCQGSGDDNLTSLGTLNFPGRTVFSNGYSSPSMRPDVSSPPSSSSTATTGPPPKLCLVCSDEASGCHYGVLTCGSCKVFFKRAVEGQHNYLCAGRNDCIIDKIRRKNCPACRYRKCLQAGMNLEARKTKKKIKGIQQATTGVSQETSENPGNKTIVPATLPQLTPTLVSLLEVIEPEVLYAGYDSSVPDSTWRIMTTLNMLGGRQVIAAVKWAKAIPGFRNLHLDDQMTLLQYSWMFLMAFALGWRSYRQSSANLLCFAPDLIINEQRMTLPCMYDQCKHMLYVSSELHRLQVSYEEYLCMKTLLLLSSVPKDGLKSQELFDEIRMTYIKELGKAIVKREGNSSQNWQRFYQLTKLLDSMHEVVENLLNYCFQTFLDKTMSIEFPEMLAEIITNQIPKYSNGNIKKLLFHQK
# [7] = molecular target: Glucocorticoid receptor (Homo sapiens) (UniProt P04150); experiment: GR-EFC Redistribution (AID 451; calls by dose curve; note: potency is the fitted concentration of half-maximal effect); settings: CHO-K1 GR-EFC translocation, beta-gal luminescence, 2 h
# In short: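 CHO-K1 cells expressing nuclear EA and GR-ED fragments of b-gal; compounds titrated up to 46 uM final, 2 h at 37 C. GR nuclear translocation read as complemented b-gal luminescence after 1 h RT detection.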
# [8] = molecular target: Cytochrome P450 2D6 (Homo sapiens) (UniProt P10635); experiment: qHTS Assay for Inhibitors and Substrates of Cytochrome P450 2D6 (AID 891); settings: recombinant CYP2D6, luciferin-ME EGE luminescence; series mostly up to 57.1 µM; note: potency is the fitted concentration of half-maximal effect; nearly all actives have a fitted effect of over 60% in size
# Sequence of Cytochrome P450 2D6 (Homo sapiens) (P10635 whole entry, looked up): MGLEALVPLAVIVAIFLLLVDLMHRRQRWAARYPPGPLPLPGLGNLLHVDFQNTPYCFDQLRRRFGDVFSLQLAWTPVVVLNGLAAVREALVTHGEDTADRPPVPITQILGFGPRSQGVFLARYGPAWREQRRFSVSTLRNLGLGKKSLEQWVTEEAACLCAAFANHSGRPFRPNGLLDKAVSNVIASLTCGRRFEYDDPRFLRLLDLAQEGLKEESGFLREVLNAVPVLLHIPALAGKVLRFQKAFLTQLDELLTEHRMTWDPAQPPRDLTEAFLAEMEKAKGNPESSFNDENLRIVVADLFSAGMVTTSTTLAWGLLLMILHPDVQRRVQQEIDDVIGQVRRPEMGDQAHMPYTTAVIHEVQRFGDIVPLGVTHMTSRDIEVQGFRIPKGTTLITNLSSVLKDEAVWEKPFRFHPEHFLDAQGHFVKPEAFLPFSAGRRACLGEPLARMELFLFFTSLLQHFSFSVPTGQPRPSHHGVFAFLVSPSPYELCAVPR
# In short: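 Human CYP2D6 (5 nM) with 30 uM Luciferin-ME EGE (at Km) in 100 mM KPO4, compound preincubated 10 min, then NADPH regeneration system for 60 min at room temperature. Luciferin read by luminescence; normalized to 1.43 uM quinidine.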
# [9] = molecular target: DNA dC->dU-editing enzyme APOBEC-3G (Homo sapiens) (UniProt Q9HC16); experiment: qHTS for inhibitors of Vif-A3G interactions: Validation (AID 588379); settings: Vif-A3G protein interaction assay; series mostly up to 46.1 µM; note: 0% is about no effect
# Sequence of DNA dC->dU-editing enzyme APOBEC-3G (Homo sapiens) (Q9HC16 whole entry, looked up): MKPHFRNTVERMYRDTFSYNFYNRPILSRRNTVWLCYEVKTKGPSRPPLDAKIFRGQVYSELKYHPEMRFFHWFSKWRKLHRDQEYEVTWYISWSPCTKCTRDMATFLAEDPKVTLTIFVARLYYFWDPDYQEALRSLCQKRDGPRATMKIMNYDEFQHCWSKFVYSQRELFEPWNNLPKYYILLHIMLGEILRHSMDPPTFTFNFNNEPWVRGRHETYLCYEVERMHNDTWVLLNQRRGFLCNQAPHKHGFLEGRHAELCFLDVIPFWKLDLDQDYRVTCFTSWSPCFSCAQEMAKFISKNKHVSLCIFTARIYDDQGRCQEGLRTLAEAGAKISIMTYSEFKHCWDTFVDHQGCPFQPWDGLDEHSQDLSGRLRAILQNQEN
# In short: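 HeLa cells stably expressing Vif and A3G-eYFP, 700 cells/well, incubated overnight at 37 deg C, then exposed to compound overnight at 37 deg C. Inhibition of Vif-mediated degradation read as increased yellow fluorescence (Ex 488/Em 500-530) by laser-scanning cytometry.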
# [10] = molecular target: Cytochrome P450 2C9 (Homo sapiens) (UniProt P11712); experiment: qHTS Assay for Inhibitors and Substrates of Cytochrome P450 2C9 (AID 883); settings: recombinant CYP2C9, luciferin-H luminescence, 60 min; series mostly up to 57.1 µM; note: potency is the fitted concentration of half-maximal effect; nearly all actives have a fitted effect of over 60% in size
# Sequence of Cytochrome P450 2C9 (Homo sapiens) (P11712 whole entry, looked up): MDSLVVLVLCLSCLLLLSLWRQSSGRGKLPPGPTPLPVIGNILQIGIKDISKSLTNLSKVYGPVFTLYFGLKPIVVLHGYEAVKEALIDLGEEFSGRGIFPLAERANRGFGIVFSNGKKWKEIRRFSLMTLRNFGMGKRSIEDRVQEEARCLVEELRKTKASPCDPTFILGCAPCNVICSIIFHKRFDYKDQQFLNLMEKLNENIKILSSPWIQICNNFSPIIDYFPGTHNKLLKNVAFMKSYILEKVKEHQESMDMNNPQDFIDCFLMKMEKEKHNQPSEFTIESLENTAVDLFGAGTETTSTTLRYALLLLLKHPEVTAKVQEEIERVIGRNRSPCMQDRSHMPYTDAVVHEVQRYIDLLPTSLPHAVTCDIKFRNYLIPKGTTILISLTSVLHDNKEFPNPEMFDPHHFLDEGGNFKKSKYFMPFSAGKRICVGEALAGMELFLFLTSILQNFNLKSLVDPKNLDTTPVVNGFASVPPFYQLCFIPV
# In short: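 10nM CYP2C9 + 100uM Luciferin-H (=KM), 25mM KPO4; cpd 10 min 37C; NADPH regen, 60 min 37C; stop/detect with P450 Glo-Buffer 20 min; luminescence. Norm. to 57uM sulphaphenazole as full inhibition.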
# [11] = molecular target: Cytochrome P450 2C19 (Homo sapiens) (UniProt P33261); experiment: qHTS Assay for Inhibitors and Substrates of Cytochrome P450 2C19 (AID 899); settings: recombinant CYP2C19, luciferin-H EGE luminescence; series mostly up to 57.1 µM; note: potency is the fitted concentration of half-maximal effect; nearly all actives have a fitted effect of over 60% in size
# Sequence of Cytochrome P450 2C19 (Homo sapiens) (P33261 whole entry, looked up): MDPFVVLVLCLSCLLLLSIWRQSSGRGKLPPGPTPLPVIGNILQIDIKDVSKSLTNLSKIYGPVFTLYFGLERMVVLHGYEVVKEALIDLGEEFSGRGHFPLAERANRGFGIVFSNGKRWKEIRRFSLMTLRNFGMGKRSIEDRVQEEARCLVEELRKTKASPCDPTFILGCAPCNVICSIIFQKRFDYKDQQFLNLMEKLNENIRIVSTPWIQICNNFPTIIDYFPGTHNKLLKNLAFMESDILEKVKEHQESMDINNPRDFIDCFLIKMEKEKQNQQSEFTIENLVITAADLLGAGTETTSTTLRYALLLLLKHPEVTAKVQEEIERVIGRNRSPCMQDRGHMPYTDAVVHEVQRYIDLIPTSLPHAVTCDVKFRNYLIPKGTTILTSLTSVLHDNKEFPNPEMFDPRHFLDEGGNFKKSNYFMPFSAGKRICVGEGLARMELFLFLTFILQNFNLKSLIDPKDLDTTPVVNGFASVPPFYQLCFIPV
# In short: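 Luminescent read-out of luciferin formed from Luciferin-H EGE (10uM, equal to KM). Enzyme 5nM in 50mM KPO4; compound added, 10 min at 37C, then NADPH regenerating system for 60 min at 37C. Full inhibition defined by 57uM ketoconazole.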
# [12] = qHTS Assay for Identification of Small Molecule Antagonists for Thrombopoietin (TPO) Signaling Pathway (AID 918); settings: TPO-dependent cell signaling reporter, antagonist mode
# In short: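 Ba/F3 (murine, hTPO-R, GPIIb-luc reporter); overnight IL-3 withdrawal; cpd + TPO 26 pM final (EC50); 24 h 37 C/5% CO2; Steadylite luminescence after 10 min RT.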
# [13] = High Content Imaging Cell-Based qHTS for Inhibitors of the mTORC1 Signaling Pathway in MEF (Tsc2-/-, p53-/-) Cells (AID 2666); settings: series mostly up to 38.3 µM;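 note: percent of cells scored positive for phospho-rpS6 Ser235/236 immunostaining by imaging; potency is the fitted concentration of half-maximal effect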
# In short: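 Phospho-rpS6 (Ser235/236) immunofluorescence, normalized and scored as % positive cells using rapamycin and DMSO controls, was read in empty-vector Tsc2-/-, p53-/- MEFs after 24 h compound exposure at 37 C; propidium iodide counted cells.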
# [14] = High Content Imaging Cell-Based qHTS for Inhibitors of the mTORC1 Signaling Pathway in MEF Cells (AID 2667); settings: series mostly up to 38.3 µM; note: potency is the fitted concentration of half-maximal effect
# In short: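 WT MEFs (Tsc2-/-, p53-/- re-expressing Tsc2), in DMEM + 10% FBS, were treated with compound for 24 h at 37 C. Cells were then fixed and stained for phospho-rpS6 Ser235/236 with propidium iodide as cell count. Values are % positive cells, with thresholds set against rapamycin-treated cells.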
# [15] = Cytometry Cell-Based qHTS for Inhibitors of the mTORC1 Signaling Pathway in MEF cells (AID 2668); settings: mTORC1 pathway readout; series mostly up to 38.3 µM; note: potency is the fitted concentration of half-maximal effect
# In short: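 WT MEFs (Tsc2-/-, p53-/- stably re-expressing WT Tsc2) in DMEM + 10% FBS received compounds 24 hrs after plating, for 24 hrs at 37 degree Celsius. Fixed cells stained with Alexa-488 anti-phospho-rpS6 Ser235/236 and propidium iodide; laser-scanning cytometry read-out.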
# [16] = qHTS for compounds that reverse cellular toxicity of Amyloid beta (A-beta) peptide in yeast: LOPAC Validation Assay (AID 720559); settings: yeast expressing A-beta; series mostly up to 46.1 µM;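 note: plate controls were DMSO for no effect and equimolar ferric chloride plus clioquinol rescue for full effect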
# In short: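 Yeast cells expressing toxic A-beta were combined with pinned compounds in growth medium and incubated 48 hr at 30 C. Growth was read as absorbance at 600 nm and normalized to DMSO and to an equimolar FeCl3/clioquinol positive control.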
smiles,measurement,setting,value
C[C@]12CC[C@H](OS(=O)(=O)O)CC1=CCC1C2CC[C@]2(C)C(=O)CC[C@@H]12 (stereo not given in full),Potency,[1],inactive
same,Potency,[2],inactive
same,Potency,CP291,inactive
same,Potency,CP297,inactive
same,Potency,CP315,inactive
same,Potency,ICS,inactive
C[C@@H]1O[C@@H](O[C@H]2C[C@@H](O)[C@]3(CO)[C@H]4[C@H](O)C[C@]5(C)[C@@H]([C@@H]6COC(=O)C6)CC[C@]5(O)[C@@H]4CC[C@]3(O)C2)[C@H](O)[C@H](O)[C@H]1O,outcome,[3],inactive
COC1=CC(=O)OC(CCc2ccccc2)C1 (stereo not given),activation,[4],-22.1%
COc1cc2c(cc1O)C[C@H]1c3c(cc(OC)c(O)c3-2)CCN1C,Potency,[5],10 µM (active)
same,Potency,[6],> 46 µM
same,Potency,[7],> 46 µM
same,Potency,[8],6.31 µM (active)
same,outcome,[9],inactive
S=C(S)N1CCCC1,Potency,[10],2 µM (active)
same,Potency,[11],3.98 µM (active)
same,Potency,[12],3.98 µM (active)
same,Potency,[13],2.61 µM (active)
same,Potency,[14],2.93 µM (active)
same,Potency,[15],4.65 µM (active)
same,outcome,[16],inactive

# Reference: PubChem BioAssay (NCATS)
